FBW7 activator: human FBW7 E3 ligase activation, primary screen. Q969H0. AlphaScreen FBW7–phospho-cyclin E peptide binding, activator screen. normalized activity (activation), % at 26.1 µM. actives 0.13% (n = 650,000); in the data active = normalized activity above about 1.9%;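 also: purified mutant Fbw7 with reduced substrate affinity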
GPR151 ag: activates the human receptor GPR151 | activation, % at 11.2 µM | AID 1508602 | PathHunter beta-arrestin GPR151 cells, luminescence | Q8TDV0 | actives 1% (n = 650,000); in the data active = activation above about 4.9%;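 also: 0% = median of compound wells and 100% = cells with positive control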
MITF primary: human MITF inhibition, primary screen; inhibition, % at 2.6 µM; AlphaScreen MITF homodimerization, bead proximity signal; actives 0.91% (n = 650,000); in the data active = inhibition above about 50%;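 also: 0% = vehicle wells with protein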
Target sequence (O75030 whole entry, looked up): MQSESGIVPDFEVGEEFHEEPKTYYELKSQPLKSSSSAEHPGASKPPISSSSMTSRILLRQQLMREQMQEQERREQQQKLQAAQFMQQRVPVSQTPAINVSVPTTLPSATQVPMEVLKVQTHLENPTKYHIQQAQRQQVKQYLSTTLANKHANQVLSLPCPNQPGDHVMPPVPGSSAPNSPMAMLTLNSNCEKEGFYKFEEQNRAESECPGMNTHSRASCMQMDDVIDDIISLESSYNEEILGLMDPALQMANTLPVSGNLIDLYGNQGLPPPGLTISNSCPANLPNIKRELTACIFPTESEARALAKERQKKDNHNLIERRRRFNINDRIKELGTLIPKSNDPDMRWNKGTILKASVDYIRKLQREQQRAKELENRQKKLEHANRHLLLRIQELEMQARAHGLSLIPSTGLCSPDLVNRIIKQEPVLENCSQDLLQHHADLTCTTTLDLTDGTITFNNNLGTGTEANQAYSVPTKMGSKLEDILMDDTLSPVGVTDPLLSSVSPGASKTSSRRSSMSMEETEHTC
TEAD-YAP inh: TEAD-YAP interaction inhibition | inhibition, % at 9.12 µM | HEK-TIYL cells, TEAD-Gal4/YAP UAS-luciferase luminescence | actives 1.4% (n = 640,000); in the data active = inhibition above about 32%;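 also: 0% = median of test compound wells and 100% = reference inhibitor wells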
MITF inh conf: human MITF inhibition, confirmation; actives 16% (n = 4,700); shares compounds with MITF primary; AlphaScreen MITF homodimerization, biotin/His-MITF beads; inhibition, % at 2.6 µM;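 active = inhibition above a cutoff derived from the DMSO control wells, cut at about 28% in these data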;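 also: 0% = MITF dimer wells with DMSO only; inhibitors lower the bead chemiluminescence by keeping MITF from dimerizing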
AlphaScreen DR: AlphaScreen optical interference, dose response counter-screen; shares compounds with MITF primary; IC50, µM; actives 6% (n = 480); AlphaScreen optical interference counterscreen, cell-free; call rule not given here
AS interf ctr: optically interferes with AlphaScreen signal | LysRS AlphaScreen counterscreen, signal interference, triplicate | shares compounds with MITF primary | actives 7.6% (n = 4,700) | AID 1259376 | inhibition, % at 2.6 µM;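 active = inhibition above a cutoff derived from the DMSO control wells, cut at about 30% in these data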
Starred values were filed as active, the others as inactive. Hits are enriched below; roughly 3.4% of the tested compounds scored in any of these assays.

How did CCOCCCNCC(=O)N1c2ccc(C)cc2C(C)CC1(C)C (stereo not given) do in these assays?
FBW7 activator: 0; GPR151 ag: 1; MITF primary: 56*; TEAD-YAP inh: 5; MITF inh conf: 17; AS interf ctr: 9

How did CCOc1ccc(CN2CCC(N3CCN(C)CC3)CC2)cc1 do in these assays?
FBW7 activator: 0; GPR151 ag: -1; MITF primary: 70*; TEAD-YAP inh: -1; MITF inh conf: -4; AS interf ctr: -7

Results for CCN(CCC(=O)Nc1ccc(F)cc1)Cc1ccccc1 ?
FBW7 activator: 0; GPR151 ag: -1; MITF primary: 4; TEAD-YAP inh: 4

What do the screens show for `Cc1onc(-c2ccccc2)c1C(=O)Nc1cccc(C#N)c1`?
FBW7 activator: 1; GPR151 ag: 0; MITF primary: 70*; TEAD-YAP inh: 8; MITF inh conf: 9; AS interf ctr: 9

What do the screens show for `CC(=O)c1ccc(Nc2c(C)n(C)n(-c3ccccc3)c2=O)cc1`?
FBW7 activator: 0; GPR151 ag: 1; MITF primary: -1; TEAD-YAP inh: -2

Results for Fc1ccccc1CN1CCN(Cc2ccc3ccccc3c2)CC1 ?
FBW7 activator: 1; GPR151 ag: -1; MITF primary: 75*; TEAD-YAP inh: 0; MITF inh conf: -7; AS interf ctr: 1

What do the screens show for `COc1ccc(C2C3(C#N)C(N)=NC(OC)(OC)C23C#N)cc1` (stereo not given)?
FBW7 activator: 0; GPR151 ag: 2; MITF primary: 74*; TEAD-YAP inh: 0; MITF inh conf: 0; AS interf ctr: 8

Results for Cc1ccc(S(=O)(=O)Cn2nnnc2CN2CCOCC2)cc1 ?
FBW7 activator: 0; GPR151 ag: -1; MITF primary: 64*; TEAD-YAP inh: -6; MITF inh conf: 10; AS interf ctr: 10

Results for COc1cc(CN2CCN(CC3CC4C=CC3C4)CC2)cc(OC)c1O (stereo not given) ?
FBW7 activator: 0; GPR151 ag: -1; MITF primary: 66*; TEAD-YAP inh: -8; MITF inh conf: 9; AS interf ctr: 27

Results for CCc1cc(N2CCCC2)n2nc3nc(C)cc(C)c3c2n1 ?
FBW7 activator: 1; GPR151 ag: 0; MITF primary: -1; TEAD-YAP inh: 3

Results for Fc1cc(-c2cn[nH]c2)cc(-c2ccnc(Nc3ccc(-n4cnc(C(F)(F)F)n4)cc3)n2)c1 ?
FBW7 activator: 0; GPR151 ag: 0; MITF primary: 18; TEAD-YAP inh: -5

Results for COc1ccc(CN2CCN(CCOc3ccc([N+](=O)[O-])c(C)c3)CC2)c(OC)c1OC ?
FBW7 activator: 0; GPR151 ag: 0; MITF primary: 83*; TEAD-YAP inh: 6; MITF inh conf: -2; AS interf ctr: 9

What do the screens show for `COc1cccc(-c2ccnc(-n3ncc(C(=O)NCc4ccccn4)c3C3CC3)n2)c1`?
FBW7 activator: 0; GPR151 ag: 0; MITF primary: 14; TEAD-YAP inh: 14

What do the screens show for `COc1cccc(NC(=O)c2sc3nc(C)cc(C)c3c2N)c1`?
FBW7 activator: 0; GPR151 ag: 1; MITF primary: -17; TEAD-YAP inh: -38

Results for COc1ccc(-c2nnc3ccc(SCC(=O)NCCc4ccccc4)nn23)cc1 ?
FBW7 activator: 0; GPR151 ag: -1; MITF primary: -8; TEAD-YAP inh: -4

Results for O=C(Nc1ccc(-c2ccccc2)cc1)c1ccc(C(=O)Nc2ccc(-c3ccccc3)cc2)cc1 ?
FBW7 activator: 0; GPR151 ag: 0; MITF primary: 8; TEAD-YAP inh: 2

What do the screens show for `Cc1cnc(CNc2cc(-c3ccccn3)nc(-c3ccccn3)n2)nc1`?
FBW7 activator: -1; GPR151 ag: 1; MITF primary: 110*; TEAD-YAP inh: 16; MITF inh conf: 115*; AS interf ctr: 100*

What do the screens show for `CCCS(=O)(=O)N1CCN(Cc2ccccc2OCC)CC1`?
FBW7 activator: 0; GPR151 ag: -1; MITF primary: 74*; TEAD-YAP inh: 7; MITF inh conf: 2; AS interf ctr: 11

Screening results (PubChem BioAssay)
